Source: PubChem
FEN1 inhibitor – blocks human flap endonuclease 1 | P39748 | Recombinant FEN1 flap cleavage, fluorescence, 15 min | Potency, µM (titrated, usually from 114 µM), inactives show at the highest dose activity change, negative = inhibition, usual class: inhibitors | 390,000 tested, 0.35% active | AID 588795; further: potency means the concentration at half of the fitted maximal effect; on the % scale 0 is the no-effect control and ±100 the full control effect; nearly all actives have a fitted effect of over 65% in size
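Enzyme 10 nM, 15 min RT preincubation with compound; start with substrate 50 nM final; reads at 0 and 15 min; qHTS titration, four-parameter Hill fit.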
POLI inh – DNA polymerase iota (human) inhibition; Q9UNA4; 390,000 tested, 1% active; Pol iota fluorescent replication assay, 10 min; Potency, µM (doses to about 115 µM), without a hit: top-dose activity, negative = inhibition, actives largely listed as inhibitors; AID 588590; further: potency means the concentration at half of the fitted maximal effect
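Pol iota at 10 nM preincubated 15 min with compounds at room temperature; reaction started with fluorescent substrate, 50 nM final. Fluorescence read kinetically at 0 and 10 min; buffer-only wells as negative control.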
Pol beta inh – inhibitors of human DNA polymerase beta; P06746; Potency, µM (doses to about 114 µM), inactives show at the highest dose activity change, negative = inhibition, hits mostly inhibitors; 340,000 tested, 1.3% active; Pol beta primer extension/strand displacement, fluorescence kinetic; further: potency means the concentration at half of the fitted maximal effect; on the % scale 0 is the no-effect control and ±100 the full control effect
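10 nM enzyme + cpd, 15 min RT; start with substrate 50 nM final; read 0 min and after 10 min RT. Corrected, normalized data; 4-parameter Hill curve fit.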
Pol eta inh-1 – inhibitors of human DNA polymerase eta; 390,000 tested, 1.2% active; recombinant Pol eta, fluorescent DNA replication assay; AID 588591; Q9Y253; Potency, µM (doses to about 114 µM), for inactives: top-dose activity change, negative = inhibition, most hits filed as inhibitors; further: potency means the concentration at half of the fitted maximal effect; on the % scale 0 is the no-effect control and ±100 the full control effect
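Fluorescent replication assay: 50 nM final substrate added after a 15 min room-temperature compound preincubation with 10 nM enzyme. Signal taken at 0 min and again at 10 min.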
Pol kappa inh-1 – DNA polymerase kappa (human) inhibition; Q9UBT6; purified Pol kappa, fluorescent DNA synthesis assay, 10 min; Potency, µM (top dose mostly 107 µM), inactives show top-dose activity, negative = inhibition, hits mostly inhibitors; 400,000 tested, 0.53% active; AID 588579; further: potency means the concentration at half of the fitted maximal effect; on the % scale 0 is the no-effect control and ±100 the full control effect
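Enzyme at 10 nM met test compounds for 15 min at room temperature. Substrate addition (50 nM final) began the reaction, which was monitored by fluorescence at 0 and 10 min.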
WRN inhibitor – inhibitors of human WRN helicase. WRN helicase unwinding, fluorescent forked duplex, kinetic. Potency, µM (doses to about 114 µM), for inactives: at the highest dose activity change, negative = inhibition, most hits filed as inhibitors. 360,000 tested, 0.46% active. AID 651768; further: potency means the concentration at half of the fitted maximal effect; on the % scale 0 is the no-effect control and ±100 the full control effect; nearly all actives have a fitted effect of over 55% in size
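WRN at 20 nM final was preincubated with compound for 15 min at room temperature; reaction started with 100 nM forked duplex oligonucleotide carrying fluorophore and quencher plus 2 mM ATP (final). Unwinding followed kinetically by red fluorescence (ex 525/em 598 nm).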
TbPGK inh – validation of Trypanosoma brucei phosphoglycerate kinase inhibitors; shares compounds with Pol kappa inh-1; TbPGK coupled GAPDH assay, Kinase-Glo luminescence; Potency, µM (doses to about 57.5 µM), for inactives: at the top dose activity change, negative = inhibition, actives largely listed as inhibitors; 500 tested, 79% active; further: potency means the concentration at half of the fitted maximal effect; on the % scale 0 is the no-effect control and ±100 the full control effect; nearly all actives have a fitted effect of over 65% in size
Target sequence (P07378 whole entry, looked up): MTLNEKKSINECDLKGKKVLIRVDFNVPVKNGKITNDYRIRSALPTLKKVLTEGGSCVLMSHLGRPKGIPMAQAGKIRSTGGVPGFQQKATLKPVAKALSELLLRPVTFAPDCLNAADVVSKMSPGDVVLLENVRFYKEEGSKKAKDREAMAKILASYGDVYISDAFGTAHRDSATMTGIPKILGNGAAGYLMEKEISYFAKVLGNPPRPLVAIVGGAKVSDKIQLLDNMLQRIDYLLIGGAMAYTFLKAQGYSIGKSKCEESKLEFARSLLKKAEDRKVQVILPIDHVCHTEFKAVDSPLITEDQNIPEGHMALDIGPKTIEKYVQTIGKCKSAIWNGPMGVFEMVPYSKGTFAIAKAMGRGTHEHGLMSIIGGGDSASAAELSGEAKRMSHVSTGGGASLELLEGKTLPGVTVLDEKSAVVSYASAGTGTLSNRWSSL
POLI cherry-pick – Confirm cherry-picked inhibitors of human polymerase iota; Potency, µM, hits mostly inhibitors; shares compounds with Pol kappa inh-1; Pol iota primer extension, TAMRA/BHQ fluorescence; 1,500 tested, 77% active; further: potency means the concentration at half of the fitted maximal effect
GALK confirm – galactokinase (human) inhibition, confirmation; shares compounds with Pol eta inh-1; purified GALK, Kinase-Glo ATP depletion luminescence; Potency, µM (series often up to 115 µM), for the others: top-dose activity, negative = inhibition, hits mostly inhibitors; 150 tested, 70% active; AID 2015
Redox cycling – counter-screen for GALK inhibitors: redox cycling H2O2 generation. shares compounds with Pol eta inh-1. 150 tested, 40% active. AID 2035. Phenol red-HRP H2O2 redox cycling, absorbance 600 nm. Potency, µM (series often up to 115 µM), for the others: at the highest dose activity change, negative = H2O2 signal, most hits filed as inhibitors
HEK293 tox – reduces HEK-293 cell viability in GALK counter-screen. 170 tested, 10% active. Potency, µM (top dose mostly 46.1 µM), without a hit: at the highest dose activity change, negative = cytotoxicity, usual class: inhibitors. HEK-293 viability, ATP luminescence (CellTiter-Glo), 24/48 h. shares compounds with Pol eta inh-1; further: potency means the concentration at half of the fitted maximal effect; on the % scale 0 is the no-effect control and ±100 the full control effect
Pol kappa inh-2 – Pol kappa (human) inhibition, cherry-pick confirmation; shares compounds with Pol eta inh-1; purified Pol-kappa, fluorescent strand-displacement substrate; Potency, µM, actives largely listed as inhibitors; 920 tested, 76% active; AID 720501; further: potency means the concentration at half of the fitted maximal effect
Pol eta inh-2 – Pol eta (human) inhibition, cherry-pick confirmation. shares compounds with Pol eta inh-1. Pol eta primer extension, TAMRA/BHQ fluorescence, 10 min. Potency, µM, hits mostly inhibitors. 2,600 tested, 64% active. AID 720502; further: potency means the concentration at half of the fitted maximal effect
* = called active by the depositor; u = inconclusive; x = no result shown; [ ] = dose if it differs, or a comment. Shown are actives, neighbours in structure and some others; about 2.4% of the full set was active somewhere. The call rests on the fitted dose curve; in most records, active means well fitted curve in the direction sought with a large enough effect; inconclusive means small, poorly fitted or top-dose-only effect, or another doubt; inactive means no such curve, though single readings can be large; an effect the other way counts as inactive or inconclusive.

SMILES | FEN1 inhibitor | POLI inh | Pol beta inh | Pol eta inh-1 | Pol kappa inh-1 | WRN inhibitor | POLI cherry-pick | Pol eta inh-2 | others
CCCc1nc2c(=O)n(C)c(=O)nc-2n(C)n1 | -5.6% | -97.1% | u | 0.891µM* | 6.4% | -30.5% | 1.5* | 2.69* | TbPGK inh=1.46µM*;GALK confirm=0.943µM*;Redox cycling=0.668µM*;HEK293 tox=9.96µM*
O=C(Nc1ccc(F)cc1)c1cccn1-c1nnc(N2CCCCC2)s1 | 0.3% | u | -1.9% | 15.0% | -4.8% | x | x | x
COC(=O)CCc1ccc(O)cc1 | 0.2% | 8.3% | 25.8% | 1.7% | 1.4% | -7.2% | x | x
O=C(CSc1nc(-c2cccc(Cl)c2)nc2cc(=O)[nH]n12)Nc1ccccc1 | -33.3% | u | 20µM* | 50.1µM* | -34.8% | x | 59.7* | 84.9*
C[n+]1cccc2c(Br)ccc([O-])c21 | 0.8% | u | 28.2µM* | 20µM* | -37.0% | -11.5%[11.6 µM] | 18.9* | 23.9* | GALK confirm=47.3µM*;Redox cycling=21.1µM*;HEK293 tox=-6.8%
COc1ccc(C(=O)/C=C/c2ccc(OCc3ccccc3)cc2)cc1CSCC(=O)O | -17.4% | 44.7µM* | 5.4% | 44.7µM* | -19.5% | u | u | u
CCOC(=O)N(O)c1ccc(C=Cc2ccccc2)cc1 | -10.3% | 25.1µM* | x | 12.6µM* | 79.4µM* | u | 75.2* | u | TbPGK inh=9.19µM*;Pol kappa inh-2=16.8*
Cc1ccc(NC(=O)CN2CCN(C(=O)c3ccco3)CC2)cc1 | 3.6% | 24.6% | -4.0% | -7.2% | 3.8% | -3.4% | x | x
CCCN(C(=O)c1cccc(-n2cccc2)c1)c1c(N)n(Cc2ccccc2)c(=O)[nH]c1=O | -6.5% | 10µM* | x | 11.2µM* | 28.2µM* | 50.1µM* | 29.9* | 42.6*
CN(C)c1ccc2cc(S(=O)(=O)O)cc(O)c2c1 | 50.1µM* | u | x | 10µM* | 31.6µM* | u | u | 19*
COCCCNC(=O)C(=O)NCC(c1ccc2c(c1)OCO2)N1CCOCC1 (centres undefined) | -5.7% | 2.1% | 7.7% | -26.9% | -1.9%[60.1 µM] | x | x | x
COc1ccc(C)cc1NC(=O)c1nnn(-c2c(C)cccc2C)c1C | 13.1% | 6.9% | -18.2% | -7.8% | -14.2% | x | x | x
CCCCN(C(=O)c1cccc(-n2cccc2)c1)c1c(N)n(CCC)c(=O)[nH]c1=O | -1.8% | 14.1µM* | x | 15.8µM* | u | 56.2µM* | 29.9* | 37.9*
CCOc1cc(/C=C(/C#N)c2nc3ccccc3[nH]2)ccc1Oc1ccc([N+](=O)[O-])cn1 | 4.2% | 125.5% | u | -11.2% | -8.2% | -13.8% | x | x
Cc1nn(-c2ccccc2)c2c1cc1c(=O)[nH]c(=O)nc-1n2-c1cccc(C(F)(F)F)c1 | 15.5% | u | -25.6% | -14.4% | -6.6% | x | x | x
CC(C)CCNC(=O)c1ccc(Cn2c(=S)[nH]c3ccccc3c2=O)cc1 | -15.1% | u | u | u | 0.0% | -5.8%[11.6 µM] | u | x
NS(=O)(=O)c1ccc(N=Nc2ccc(=O)[nH]c2O)cc1 | 79.4µM* | u | 6.31µM* | 10µM* | u | 50.1µM* | 37.7* | u | TbPGK inh=5.17µM*;Pol kappa inh-2=15*
COC(=O)C1(Cc2ccc(O)cc2)OC(=O)C(O)=C1c1ccc(O)cc1 (centres undefined) | u | 12.6µM* | 20µM* | 11.2µM* | u | u | 42.3* | 26.9*
Cc1ccc(CNC(=O)c2ccc3c(=O)n(-c4ccccc4)c(=O)[nH]c3c2)cc1 | 17.9% | 56.1% | 2.5% | -12.8% | -2.8% | x | x | x
O=c1cc(Br)c(O)c(Br)cc1Br | u | 4.47µM* | x | 17.8µM* | 50.1µM* | u | u | 60.1*
O=C1Nc2c(Cl)cccc2C1=O | x | x | x | x | x | -2.9% | x | x
O=C(Cc1cccs1)N/N=C/C=C/c1ccco1 | -18.3% | 28.2µM* | 17.8µM* | 8.91µM* | 79.4µM* | u | u | u | Pol kappa inh-2=29.9*
CC1=C/C(=C\c2ccc(Br)o2)C(=O)O1 | u | 10µM* | 6.31µM* | 2.24µM* | 25.1µM* | 20µM* | 16.8* | 10.7* | TbPGK inh=3.66µM*;Pol kappa inh-2=16.8*
Cc1cc[n+](-c2[nH]c(=O)sc2/C=N/N=C(\[O-])c2ccncc2)cc1C | u | 1.1% | 3.6% | 0.3% | -5.3% | 2.1% | x | x
COc1cc(N(C)C)ccc1/C=C/c1ccnc2ccccc12 | -6.1% | -16.8% | x | x | -26.2% | x | x | x
COc1ccc(/C=N\NC(=O)c2c(C)nc3ccc(Br)cn23)cc1 | 2.4% | u | u | u | -32.5% | -2.8% | u | x
